Sampled rows, rich in hits. Any-hit rate of the full collection: about 5.1%.
RAM network inh = blocks the yeast RAM network | S. cerevisiae dse1pr::URA3 reporter, 5-FOA growth OD615, 2 d; analog-sensitive cbk1-as2 kinase mutant strain | inhibition, % at 50 µM | 190,000 compounds, 1.8% hits | AID 868;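 active means inhibition above a set limit, 3 SD over mean compound inhibition, cut at about 8.4% in these data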;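 further: 0% = DMSO-only wells with no growth and 100% = 10 µM 1-NA-PP1 full growth; inhibition rescues growth on 5-FOA so higher OD means more RAM inhibition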
S1P3 antagonist = antagonists of human S1P3 receptor; CHO S1P3 NFAT-BLA reporter, FRET fluorescence, antagonist mode; AID 485; inhibition, % at 4.98 µM; 170,000 compounds, 0.27% hits;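 active means inhibition above the plate cutoff, the mean inhibition of test wells on that plate plus 3 SD, cut at about 28% in these data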;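 further: cells challenged with S1P at its EC80 of 0.8 µM; blue over green emission ratio from cleaved BLA substrate after 4 h stimulation; 0% = S1P-stimulated wells and 100% = unstimulated DMSO-only wells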
Cl transport mod = KCC2 (human) Cl- transport modulation; Q9H2X9; KCC2 cells, thallium flux FluoZin-2 fluorescence; B-score of Tl+ flux slope (higher = more flux/activation; lower = inhibition) at 10 µM; 190,000 compounds, 2.2% hits; AID 1456;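 active means thallium flux slope and its plate-corrected score both differing from the plate sample mean at a set confidence after two filtering rounds, in either direction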;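 further: slope of fluorescence scaled to starting intensity during 10 to 20 s after thallium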
S1P4 ag = activates the human S1P4 receptor; S1P4-expressing cell line, agonist reporter assay; activation, % at 4.98 µM; 220,000 compounds, 0.35% hits; in the data active means activation above about 11%;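 further: 0% = DMSO vehicle and 100% = reference agonist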
S1P4 antagonist = blocks the human S1P4 receptor; S1P4-expressing cells, antagonist mode, reporter read-out; inhibition, % at 4.98 µM; 220,000 compounds, 0.26% hits; O95977; in the data active means inhibition above about 29%;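 further: 0% = wells stimulated with agonist and 100% = vehicle wells without agonist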
ROMK mod = modulators of human ROMK potassium channel; Tet-inducible ROMK, thallium flux fluorescence; actives lie on both sides; P48048; AID 1918; 130,000 compounds, 2% hits; B-score at 10 µM;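 active means signal ratio slope over the read window, or its plate-corrected B-score, at least 3 SD from the plate mean, either direction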;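 further: B-score of the F/F0 ratio slope over 7 to 12 s after thallium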
Target sequence (P48048 whole entry, looked up): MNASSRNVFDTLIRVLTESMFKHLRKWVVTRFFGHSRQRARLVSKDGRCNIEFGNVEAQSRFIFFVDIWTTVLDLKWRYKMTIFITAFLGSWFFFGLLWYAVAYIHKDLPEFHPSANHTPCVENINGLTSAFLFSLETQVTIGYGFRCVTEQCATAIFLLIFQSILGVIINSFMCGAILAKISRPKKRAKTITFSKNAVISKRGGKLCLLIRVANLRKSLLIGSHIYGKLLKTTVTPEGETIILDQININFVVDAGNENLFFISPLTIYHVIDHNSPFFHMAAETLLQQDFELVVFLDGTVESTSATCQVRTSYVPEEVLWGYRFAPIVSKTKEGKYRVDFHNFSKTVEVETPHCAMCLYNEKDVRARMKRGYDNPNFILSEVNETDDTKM
ROMK retest = retested hit modulating human ROMK potassium channel | normalized thallium flux (F/F0 slope) at 10 µM | ROMK thallium flux, fluorescence ratio; active compounds read low | AID 1917 | 3,000 compounds, 54% hits | shares compounds with ROMK mod;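 active means Flux at 10 µM at least 3 SD below or above vehicle control mean in one or both replicates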
Active calls of the source: *; i = inactive; x = not tested or not shown.

SMILES	RAM network inh	S1P3 antagonist	Cl transport mod	S1P4 ag	S1P4 antagonist	ROMK mod	ROMK retest
Fc1ccccc1CNCCC(Cc1ccccc1)c1ccc2c(c1)OCO2 (stereo not given)	2	-2	0.21	-2	-11	-2.1	x
CCOC(=O)/C=c1\s/c(=C\c2ccc3cc(OC)ccc3c2)c(=O)n1CC(=O)NCc1ccc2c(c1)OCO2	2	12	-1.1	2	4	-6*	0.046*
CC1CC(N(C(=O)C2CC2)c2ccccc2)c2ccccc2N1C(=O)C1CC1 (stereo not given)	3	-3	-1.6	1	-16	-3.4*	0.058*
CCCCC(=O)Nc1cccc(NC(=S)NC(=O)Cc2ccccc2)c1	8	1	-0.68	0	-14	-0.53	x
CC1CCN(C(=O)c2ccc(S(=O)(=O)N(C)C)cc2)C(C)C1 (stereo not given)	-1	x	x	0	-19	3*	0.077
Cn1cccc1/C=N/NC(=O)c1sc2ccccc2c1Cl	2	x	1.9	0	0	0.04	x
COc1ccc(/C=c2\s/c(=C\C(=O)C(C)(C)C)[nH]c2=O)cc1O	x	-9	1.1	0	-12	x	x
Cc1ccc(NS(=O)(=O)c2cc(C(=O)NCCSc3ccc(C)cc3)ccc2C)cc1	6	x	x	0	-5	0.49	x
O=C(CSc1ccccc1)Nc1ccc(C(=O)Nc2ccc(O)cc2)cc1	6	-21	-0.24	1	6	-0.57	x
CCOC(=O)c1c(-c2ccc(-c3ccccc3)cc2)csc1NC(=O)C1C2CCC(O2)C1C(=O)O (stereo not given)	7	x	x	-1	-7	x	0.11*
Cc1ccc(S(=O)(=O)Nc2ccccn2)cc1[N+](=O)[O-]	3	-4	-0.61	1	-12	-5.9*	0.076
O=C(C(Cc1ccccc1)n1cccc1)N1CCN(Cc2ccccc2)CC1 (stereo not given)	0	-15	x	0	-5	x	x
Clc1ccc(/C=C/c2nc3ccccc3[nH]2)cc1	-1	x	-0.24	0	-2	x	x
COc1ccc(C([O-])=Nc2ccc[n+](-c3nc4ccccc4nc3NS(=O)(=O)c3ccccc3)c2)cc1	x	-1	-1.1	1	-22	x	x
CC(C)CC[n+]1ccn(-c2nc3ccccc3nc2[N-]S(=O)(=O)c2ccc(Cl)cc2)c1	x	-26	-0.35	1	-8	x	x
Cc1cccc(NC(=O)c2oc3ccc(S(=O)(=O)N4CCOCC4)cc3c2C)c1C	6	-17	-1	1	-12	x	x
Clc1ncnc2scc(-c3ccc(Br)cc3)c12	3	11	0.55	3	-27	0.67	x
Cc1ccc(C)n1-c1ccc(-n2cnnn2)cc1	2	10	0.32	2	-29	x	0.057*
CCOC(=O)N1CCN(S(=O)(=O)c2ccc3c(c2)OCC(=O)N3)CC1	2	-1	1.1	0	-15	-2.5*	0.058*
CCC(C)(C)c1ccc(OCCCC[n+]2cccc(C)c2)c(C(C)(C)CC)c1	-2	-1	0.84	0	-9	-4.1*	0.047*
O=C(c1ccccc1)c1sc(N2CCOCC2)nc1-c1ccccc1	0	-2	0.0032	0	-16	-0.36	x
Cc1ccc(NC(=O)c2ccc(Cl)cc2Cl)cc1O	x	-7	-0.66	1	8	x	x
CCn1c(SC(C)C)nnc1-c1cc(-c2ccccc2)sc1N	1	x	-0.099	-2	2	-2.8*	0.073
c1ccc(CCc2nn3c(-c4ccncc4)nnc3s2)cc1	0	23	-2.5	3	-14	-0.37	x
COc1cc(N2CCCC2)c(OC)cc1/C=c1/sc2nc3ccccc3n2c1=O	3	x	-2.4	-2	-8	-2.5	0.051*
SMILES	RAM network inh	S1P3 antagonist	Cl transport mod	S1P4 ag	S1P4 antagonist	ROMK mod	ROMK retest
CCOC(=O)c1ccc(NC(=O)CCSCCc2ccccn2)cc1	0	-7	-0.27	-1	-5	x	x
CC(C)N1CC=C2C(C#N)=C(N)C(C#N)(C#N)[C@H](c3ccoc3)[C@H]2C1	1	x	i	3	-8	x	x
O=C(CN1CCC(c2nc3ccccc3s2)CC1)NCc1cccs1	1	-28	-0.78	1	-30	x	0.06*
CCOC(=O)c1cnc2c(cnn2C)c1NCCCn1ccnc1	-1	5	-0.55	0	-22	-2.9*	0.073
COc1cc(C2c3sc(=O)[nH]c3SC3C(=O)N(c4ccc(Br)cc4)C(=O)C32)ccc1O (stereo not given)	x	-5	x	1	0	x	x
Cc1ccc(OCCCNCCO)c(Br)c1	0	x	0.32	-4	-1	0.037	x
Cn1ncc(C(N)=O)c1NC(=S)NC(=O)c1ccc(Br)o1	1	-15	0.33	2	-9	1*	0.081
N#CCC(=O)Nc1ncc(Cc2ccccc2Cl)s1	3	-9	-0.26	0	0	-0.042	x
Cc1ccc(CNCC(=O)Nc2cccc(S(=O)(=O)NC3=NCCCCC3)c2)cc1	3	19	0.029	0	-2	-2.6*	0.064*
CCN1/C(=C\c2ccc3cc(C)ccc3[n+]2CC)Sc2cc(C)c(C)cc21	-1	20	0.11	0	0	-5*	0.047*
C=C1CCN([C@@H](C)C(=O)NCCCCCC)S(=O)(=O)c2ccccc21	x	x	-1.2	x	x	x	x
CCn1c(=O)c([N+](=O)[O-])c(Cl)c2ccccc21	1	-1	-2.4	2	2	-4.9*	0.046*
CCOC(=O)C1(CCCc2ccccc2)CCN(C(=O)C2CCCO2)CC1 (stereo not given)	1	4	-1.4	0	-11	-0.5	x
O=C(N/N=C/c1cn(-c2ccccc2)nc1-c1cc2ccccc2o1)c1cccnc1	2	4	-1.3	0	-9	x	0.075
COc1ccc(-c2noc(-c3cccs3)n2)cc1OC	x	10	0.049	1	6	x	x
COc1cc(C2CC(=O)c3cnc(N)nc3C2)cc(OC)c1OC (stereo not given)	0	x	0.15	0	-11	3.9*	0.072
Cc1[nH]n(-c2ccc(C(=O)O)cc2)c(=O)c1CCO	2	-6	1	2	-1	3.8*	0.081
CCOc1ccc(-n2c(=O)c3sccc3n(CC(=O)Nc3cccc(OC)c3)c2=O)cc1	4	-16	-0.73	-2	-10	-0.13	x
COc1cc(S(=O)(=O)Nc2ccccc2C)ccc1Cl	-1	-4	x	0	-19	x	0.073
Cc1cc(C)nc(/N=C(\N)Nc2cccc(OCc3ccccc3)c2)n1	x	1	-0.037	-1	15	x	0.055*
CC1(C)N=C(N)N=C(N)N1c1ccc(OCCCOc2ccccc2)c(Cl)c1	x	-3	-3	0	-2	-3.1*	0.06*
Cc1nnc(SCC(=O)N(C)c2ccccc2)n1Cc1ccccc1	0	-8	0.22	0	-3	-0.13	x

Bioassay records: PubChem BioAssay, several laboratories
